Test results reported in PubChem BioAssay (NCATS).
Records with an inconclusive call do not appear. Calls of active or inactive are those of the source. Calls follow the shape of the dose curve; as a rule, active = well fitted inhibition curve with a large enough effect; inconclusive = small, poorly fitted or top-dose-only effect; inactive = no such curve, though single readings can be large or run the other way.

Assay: qHTS assay to identify inhibitors of the type 1 interferon - major histocompatibility complex class I in skeletal muscle: Counter screen cell viability and HiBit confirmation (AID 1347412); also: nearly all actives have a fitted effect of over 60% in size
Conditions: iHSKM muscle cells + IFN-b, HiBiT or CellTiter-Glo, 24 h; Viability
Summary of the method: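 Luminescence read-out: Nano-Glo HiBiT lytic signal from C-terminally HiBiT-tagged HLA-B in CRISPR-edited human myoblasts, plus CellTiter Glo ATP as viability counter screen. IFN-beta 4.0 ng/ml; 24 hrs treatment at 37 C, 5% CO2.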
Potency is read from the fitted curve at half-maximal effect.

**Q.** With `CC[n+]1c(/C=C/C=C2/N(C)c3ccccc3C2(C)C)sc2ccccc21` as the molecule, how does the Potency read?
**A.** 9.91 µM (active)
